# Measurements: PubChem BioAssay AID624300 (Southern Research Specialized Biocontainment Screening …, 2012)
# Screen size: about 2,400 compounds; about 360 (15%) were called active. A selection follows. Measured potencies and affinities stand elsewhere. A number with no mark means an inactive call.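 How the source made its calls: active means viability falls under 70% at one or more tested concentrations, taken as toxicity; inactive means viability stays over 70% at every dose.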
# Assay: HeLa cell cytotoxicity, dose response, cytotoxicity control for MgcRacGAP inhibitor project (AID 624300);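 further: 100% = median of untreated control wells on the same plate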
# Conditions: CellTiter-Glo luminescence, 24 h; series mostly up to 100 µM; viability: at the top concentration
row,SMILES,viability [%]
1,COc1cccc(-c2ncc3ccccn23)c1,80.1
2,COc1ccc(-c2ncc3ccccn23)cc1OC,91.5
3,CS(=O)(=O)C1=NSC2=NC(=O)/C(=C\c3ccc(OC(=O)c4ccco4)c(Br)c3)C(=N)N21,103
4,CC(=O)Nc1ccc(S(=O)(=O)Nc2nc3ccccc3nc2Nc2ccc(C(=O)O)c(O)c2)cc1,104
5,C[C@@H]1O[C@@H](OC[C@H]2O[C@@H](Oc3cc(O)c4c(=O)cc(-c5ccc(O)c(O)c5)oc4c3)[C@H](O)[C@@H](O)[C@@H]2O)[C@H](O)[C@H](O)[C@H]1O,103
6,C=CC[n+]1c(/C=C/c2ccc(OC(C)=O)c(OC)c2)ccc2ccccc21,101
7,CN(C)c1ccc(/C=N/O)cc1,94.3
8,CC/C(=C\c1ccc(N(C)C)cc1)c1ccncc1,92.7
9,Nc1cc(Cc2ccccc2)ccc1O,95.1
10,N#Cc1ccc(OCC(=O)Nc2ccc(N3CCCC3)cc2)cc1,94.7
11,O=C(Nc1ccc(N2CCCCC2)cc1)c1ccccc1,84.1
12,COc1cc(N=Nc2ccc(C(=O)N(C)C)cc2)c(C)cc1N,88.4
13,N#CC1(Nc2ccc3c4c(cccc24)CC3)CCCCC1,104
14,Cc1cnc(NC(=O)C(C)N2CCN(C)CC2)s1 (centres undefined),100
15,O=C(Nc1ccccc1Cl)Oc1ccc(-c2ccccc2)cc1,88.8
16,Cc1cc(NC(=O)CN2CCC(C)CC2)no1,101
17,COc1ccccc1NS(=O)(=O)c1ccc(C)c(C(=O)N2CCN(c3ccc(O)cc3)CC2)c1,104
18,Cc1ccc(C2C=NN(c3ccccc3)C2=O)cc1 (centres undefined),93.7
19,C=CCn1c(=O)/c(=C/c2ccc(O)cc2)s/c1=C(/C#N)c1nnc2n1CCCCC2,96
20,COc1ccc(NC2CCCN(C(=O)CCc3scnc3C)C2)cc1 (centres undefined),99.4

row,SMILES,viability [%]
1,COc1cc(N)c2ncccc2c1OC,97.3
2,COc1cc(N)c2ncccc2c1SC,92.9
3,COc1ccccc1N1CCN(/N=C/c2ccc(O)cc2O)CC1,102
4,COc1ccc(CNCc2cccc(OC)c2OC)cc1Br,96
5,COc1ccc(CN2CCN(Cc3ccc(Br)cc3)CC2)c(OC)c1OC,85
6,COc1ccc(Br)cc1CNc1ccc(O)cc1,104
7,COc1ccc(Br)cc1CN(C)CC(=O)NCCc1ccccc1,93.4
8,Oc1ccc(/C=N/NC(=S)NCc2ccco2)cc1,93.7
9,CCN(CC)c1ccc(/C=N/N2CCOCC2)cc1,100
10,CCNc1nc(NCC)nc(N/N=C/c2ccc(O)c(O)c2)n1,95.7
11,COc1ccc(NC(=O)NS(=O)(=O)c2ccc(C)cc2)cc1OC,86.5
12,CCc1nnc(N/N=C/c2cc(Br)c(O)cc2O)n1N,92.8
13,COc1cc(/C=C/C(=O)OCC(=O)NCc2ccc(F)cc2)ccc1O,109
14,CCN(CC)c1ccc(Nc2nc(-c3cccnc3)cs2)cc1,101
15,CCN(CC)c1ccc(NC(=O)c2ccc(Br)o2)cc1,93
16,COc1ccc(N2CCC(CNC(=O)Nc3ccc(C)c(C)c3)C2)cc1 (centres undefined),96.6
17,COc1cc(C(=O)N/N=C/c2ccc(OC)c(CN3CCN(c4ccc(F)cc4)CC3)c2)ccc1O,101
18,CC1=CC(c2ccccc2)NC(=S)N1 (centres undefined),98.5
19,COc1ccc(NC(=O)C(C)N2CCN(C)CC2)cc1 (centres undefined),102
20,COc1cc2c(cc1N)-c1ccc(N)cc1C2,83.6

row,SMILES,viability [%]
1,COc1ccc(NC2CCCN(C(=O)c3csc(C(C)C)n3)C2)cc1 (centres undefined),106
2,CCOc1cc(/C=N/NC(=O)c2ccc(=O)n(C)c2)ccc1O,103
3,Cc1nonc1C(=O)N/N=C/c1ccc(O)cc1,87.1
4,O=C(CNC(=O)c1ccncc1)N/N=C/c1ccc(O)cc1O,88
5,COc1cc(/C=N/NC(=O)C2=NNC(=O)C2C)ccc1O (centres undefined),101
6,COc1cc(/C=N/NC(=O)c2nonc2C)ccc1O,93.3
7,COc1cc(/C=N/NC(=O)Cc2nnc(NC(=O)c3ccccc3)s2)ccc1O,97.2
8,CC(=O)Nc1ccc(S(=O)(=O)Nc2ccc(Nc3ccccc3)cc2)cc1,106
9,CCn1c(C)nc2cc(C(=O)N/N=C/c3ccc(O)cc3)ccc21,113
10,Cc1nn2cc(-c3ccc(N)cc3)nc2s1,101
11,COc1cc(/C(C)=N/NC(=O)Cc2c(C)[nH][nH]c2=O)ccc1O,99.8
12,C=CCn1c(CNc2ccc(C)cc2)nnc1SCC(=O)N/N=C/c1ccc(O)cc1O,89.8
13,CC(C)Cn1c(-c2ccc(Br)o2)n[nH]c1=S,97.4
14,CCN(CC)CCNCC(=O)Nc1ccc(Oc2ccccc2)cc1,97.4
15,CCC(=O)c1ccccc1OCCN1CCN(CC)CC1,89.8
16,CN(C)c1ccc(Cc2ccc(N(C)C)cc2)cc1,95.3
17,O=C1c2c([N+](=O)[O-])cc([N+](=O)[O-])cc2S(=O)N1Cc1ccccc1 (centres undefined),106
18,COc1cc(/C=C/C(=O)OCC(=O)Nc2cccc(F)c2)ccc1O,94.6
19,O=[S@]1Oc2ccccc2-c2ccccc21,107
